The list is not random: actives were taken first. Their share in the collection is about 1.6%.
KCNQ2 enhance: KCNQ2 (rat) channel potentiation. 0.54% of 310,000 active. CHO-K1 KCNQ2, FluxOR thallium flux fluorescence; active compounds read high. B-score at 10 µM. AID 2239;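 active = fluorescence ratio B-score at least 3 SD of library B-scores, with initial fluorescence B-score within 3 of them, cut at about 5.3 in these data; same plate scores as AID 2156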;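 also: B-score of peak minus minimum over baseline fluorescence ratio after K+ and Tl+ stimulus; positive B-score means potentiation of KCNQ2 with more thallium influx and brighter signal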
KCNQ2 inh: KCNQ2 (rat) channel inhibition | O88943 | 1.1% of 310,000 active | AID 2156 | CHO-K1 KCNQ2, FluxOR thallium flux, 20 min; active compounds read low | B-score at 10 µM;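 active = fluorescence ratio B-score at most minus 3 library SDs, with starting brightness B-score within 2 library SDs, cut at about -5.5 in these data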
KCNQ2 block conf: confirmation of rat KCNQ2 potassium channel inhibitors. shares compounds with KCNQ2 inh. KCNQ2-expressing cells, thallium flux, inhibition; active compounds read low. activity change, negative = inhibition, % at 10 µM. 57% of 1,000 active;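 also: 0% = vehicle wells and values are ratio percent relative to vehicle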
KCNQ1 spec: selectivity of KCNQ2 inhibitors against human KCNQ1; shares compounds with KCNQ2 inh; KCNQ1-expressing cells, FluxOR thallium flux fluorescence; active compounds read low; activity change, negative = inhibition, % at 10 µM; 15% of 1,000 active; AID 493026;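 active = activity change at least 3 SD of negative controls below their mean in both duplicate wells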;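 also: CHO cells stably transfected with KCNQ1 and depolarized by potassium stimulus; peak minus minimum fluorescence over baseline after thallium addition; 0% = vehicle negative control and -100% = blank without thallium stimulus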
Target sequence (P51787 whole entry, looked up): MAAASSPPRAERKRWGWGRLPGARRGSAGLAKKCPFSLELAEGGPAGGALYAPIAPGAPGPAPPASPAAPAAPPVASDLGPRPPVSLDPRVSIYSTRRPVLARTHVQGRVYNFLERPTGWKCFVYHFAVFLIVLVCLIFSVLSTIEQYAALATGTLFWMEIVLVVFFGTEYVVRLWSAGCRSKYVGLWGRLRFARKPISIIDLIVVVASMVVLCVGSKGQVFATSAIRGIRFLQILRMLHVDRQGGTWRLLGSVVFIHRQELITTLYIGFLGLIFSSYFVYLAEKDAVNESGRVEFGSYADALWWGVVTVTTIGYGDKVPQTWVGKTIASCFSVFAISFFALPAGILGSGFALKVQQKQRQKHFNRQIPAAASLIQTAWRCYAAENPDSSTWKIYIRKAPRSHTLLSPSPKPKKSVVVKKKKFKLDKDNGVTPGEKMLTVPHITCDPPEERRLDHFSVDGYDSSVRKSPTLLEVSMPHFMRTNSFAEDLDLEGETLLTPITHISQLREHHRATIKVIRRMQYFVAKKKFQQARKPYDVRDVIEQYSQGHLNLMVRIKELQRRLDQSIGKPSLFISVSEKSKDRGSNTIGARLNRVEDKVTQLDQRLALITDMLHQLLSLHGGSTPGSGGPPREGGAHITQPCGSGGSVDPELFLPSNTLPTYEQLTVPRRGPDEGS
CHO Tl ctr: counter-screen for KCNQ2 inhibitors: effect in parental CHO cells. thallium flux counter-screen; active compounds read low. activity change, % at 10 µM. 14% of 1,000 active. AID 493029. shares compounds with KCNQ2 inh;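 also: 0% = vehicle negative controls with stimulus buffer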
KCNQ2 inh confirm: rat KCNQ2 inhibition confirmed by electrophysiology | calls only at 10 µM | KCNQ2-expressing cells, automated patch clamp current | shares compounds with KCNQ2 inh | 49% of 550 active
Starred values were filed as active, the others as inactive; i = inactive; · = no result given; + = active, no number. Unless noted, no rule for the calls is given here.

SMILES	KCNQ2 enhance	KCNQ2 inh	KCNQ2 block conf	KCNQ1 spec	CHO Tl ctr	others
CCOc1cc(CNc2ccc(Br)cc2)cc(Br)c1OCC(=O)NC(C)(C)C	-6.8	-6.8*	-24%*	i	i	KCNQ2 inh confirm=i
O=C(Nc1ccccc1)N(Cc1ccccc1)CC(O)C(F)(F)F (stereo not given)	·	i	·	·	·
COc1ccccc1C(=O)NNC(=O)c1ccc(NC(=O)CC(C)C)cc1	0.17	i	·	·	·
O=[N+]([O-])c1cccc(-c2cc(-c3cc(Br)ccc3O)[nH]n2)c1	·	i	·	·	·
CN(C)CCN1C(=O)c2oc3ccccc3c(=O)c2C1c1cccc(Br)c1 (stereo not given)	·	i	·	·	·
Cc1cc(NC(=O)Nc2cc(F)ccc2F)no1	1.2	i	·	·	·
CCOC(=O)c1c(-c2cccs2)csc1NC(=O)COC(=O)c1c(C)noc1C	-10	-10*	-24%*	i	i	KCNQ2 inh confirm=i
CCOC(=O)Cn1c(=NC(=O)CSC(C)=O)sc2cc(OC)ccc21	·	i	·	·	·
Cc1ccc(C(CCN)c2ccco2)cc1 (stereo not given)	·	i	·	·	·
CCCn1c(=O)c(C(=O)NCc2ccccc2OC)c(O)c2ccccc21	-7.6	-7.6*	i	i	i
O=C(NCCc1ccc(Cl)cc1)C1CCN(C(=O)c2ccc(F)cc2)CC1	0.63	i	·	·	·
Cc1nc(N2CCN(c3ccccc3)CC2)nc2c1C(=O)CC(C)C2 (stereo not given)	·	i	·	·	·
Fc1ccc(Cn2cccc2C2=NC(c3ccccc3)CO2)cc1 (stereo not given)	·	i	·	·	·
COc1ccc(NC(=O)c2c(-c3ccccc3)noc2C)c(OC)c1	·	i	·	·	·
O=C(C[n+]1cccc2ccccc21)c1ccc(Br)cc1	0.78	i	·	·	·
Cc1ccc(C(=O)CSC2=C(C#N)C(c3ccco3)C3=C(CC(C)(C)CC3=O)N2)cc1 (stereo not given)	0.27	i	·	·	·
O=C(Nc1ccc(Br)cc1)c1cnc[nH]1	·	i	·	·	·
COc1ccc(Nc2ccc(C(F)(F)F)cc2[N+](=O)[O-])cn1	0.29	i	·	·	·
O=C(COc1ccccc1-c1ccccc1)NCc1ccco1	-8.5	-8.5*	i	i	i
CCc1ncc(CN2CCC(C(=O)Nc3cccc(-c4cscn4)c3)CC2)cn1	1.4	i	·	·	·
COc1ccc(C2=NS(=O)(=O)N(C)C(C(=O)Nc3ccc4c(c3)OCO4)=C2)cc1OC	0.2	i	·	·	·
CCCc1cc(C(=O)N2CCCC(Cc3ccccc3C)(C(=O)OCC)C2)no1 (stereo not given)	·	i	·	·	·
Cc1cc(C)cc(N2CCCn3c2nc2c3c(=O)[nH]c(=O)n2C)c1	0.77	i	·	·	·
C=CCNc1nc(S(=O)Cc2ccc(C)cc2)nc2c1CCCC2 (stereo not given)	0.37	i	·	·	·
Cc1ccc2c(c1)cc1c(=O)n(CC(=O)NCCCc3ccccc3)nc(C)n12	0.43	i	·	·	·
SMILES	KCNQ2 enhance	KCNQ2 inh	KCNQ2 block conf	KCNQ1 spec	CHO Tl ctr	others
C=C(C)c1cccc(C(C)(C)NC(=O)N(Cc2ccccc2)Cc2ccco2)c1	-8.7	-8.7*	-23%*	i	i	KCNQ2 inh confirm=i
Clc1ccccc1C1=CC(c2ccco2)n2ncnc2N1 (stereo not given)	·	i	·	·	·
CCN(CC)S(=O)(=O)c1ccc(N2CCOCC2)c(NC(=O)CCOc2ccccc2)c1	·	i	·	·	·
CCN(CC)c1ccc(/C=N/n2c(C)nc3ccccc3c2=O)cc1	·	i	·	·	·
COC(=O)c1ccc(/C=N\N2CCN(c3ccccc3)CC2)cc1	·	i	·	·	·
Cc1ccc2c(c1)N(C(=O)CCC(=O)NCc1ccccn1)CC(C)O2 (stereo not given)	0.12	i	·	·	·
COc1ccc(/C=N/Nc2cc(C)nc3ccc(OC)cc23)c(OC)c1	-9	-9*	-41%*	-32%*	-24%*	KCNQ2 inh confirm=i
CCOC(=O)C1=NNC(C(=O)c2ccccc2)C1c1ccc(Cl)cc1 (stereo not given)	-8.8	-8.8*	-18%*	i	i	KCNQ2 inh confirm=i
O=P(c1ccccc1)(c1ccccc1)N(c1ccccc1)c1ccccc1	-6.8	-6.8*	-20%*	i	i	KCNQ2 inh confirm=+
CN1C(=O)CCC(CCC(=O)O)(c2ccccc2O)C1=O (stereo not given)	1.4	i	·	·	·
Cc1ccccc1-c1nnc(SCc2ccc(F)cc2)o1	-9.1	-9.1*	i	i	i
CCCCNC(=O)c1onc(CSc2cc(C)cc(C)c2)c1C(=O)O	1.9	i	·	·	·
Cc1ccc(NCCC(=O)c2cccs2)cc1C	-6.7	-6.7*	i	i	i
CCn1c(=O)c(C(=O)NCc2ccccc2Cl)c(O)c2ccccc21	-8.4	-8.4*	-36%*	-37%*	-23%*	KCNQ2 inh confirm=i
COc1cc(C)nc(OCCNC(=O)COc2ccc(Cl)cc2C)n1	-7.5	-7.5*	i	i	i
O=C(O)c1cc(-c2ccc3c(c2)OCO3)nc2ccccc12	0.1	i	·	·	·
COC(=O)C(Cc1c[nH]c2ccccc12)NC(=O)C1CC1 (stereo not given)	0.26	i	·	·	·
O=C(OCc1ccc([N+](=O)[O-])cc1)c1ccc(N2CCCC2)c([N+](=O)[O-])c1	·	i	·	·	·
Cn1c(=O)c(C(=O)c2ccccc2)nc2ccccc21	0.02	i	·	·	·
O=C(NCCn1cc(SCc2ccc(F)cc2)c2ccccc21)c1ccccc1F	-9.1	-9.1*	i	i	i
Cc1cc(NC(=O)CC#N)n(-c2ccccc2)n1	·	i	·	·	·
O=S(=O)(c1ccc(Br)s1)N1CCC(Cc2ccccc2)CC1	-9.3	-9.3*	i	i	i
Cc1ccc2c(C)c(C(=O)N(C)Cc3nccn3C)oc2c1C	-7.6	-7.6*	i	i	i
NS(=O)(=O)c1ccc(CCNC(=O)c2coc3ccccc3c2=O)cc1	·	i	·	·	·
COc1ccc(OC)c(NC(=O)c2c3c(nc4ccccc24)CCC3)c1	-6.1	-6.1*	·	·	·
SMILES	KCNQ2 enhance	KCNQ2 inh	KCNQ2 block conf	KCNQ1 spec	CHO Tl ctr	others
Cc1cc(C(F)F)n2nc(C(=O)Nc3cccc(S(=O)(=O)N4CCOCC4)c3)nc2n1	2.9	i	·	·	·
CC(C)CCCN1C(Nc2ccccc2)=NC[C@@H]1C	0.04	i	·	·	·
COc1ccc(CNC(c2ccccc2)c2ccc(Cl)cc2)cc1 (stereo not given)	-8.8	-8.8*	i	i	i
CCn1c(C)c(C)c2cc(C(=O)N3CCN(c4ccccc4)CC3)ccc21	-6.9	-6.9*	i	i	i
Cc1ccc(NNC(=O)c2ccno2)c(C)c1	1	i	·	·	·
O=C(Nc1ccc(OCc2ccccc2)cc1)c1cccnc1	0.6	i	·	·	·
c1ccc(-c2nc(NC3CCCC3)c3ccccc3n2)cc1	·	i	·	·	·
